The supplement of paper PMC4894684
Structures can show the parent of a compound that is named as a salt. ± gives the standard deviation of the averaged measurements.

test system: Toxoplasma gondii RH (in HFF); assay: parasite growth relative to the screen mean (all compounds = 100%); higher = less inhibition of parasite growth; conditions: 5 µM; 72 h; oxygen 21 %
Summary of the method: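 Each value is parasite growth expressed against the screen mean, averaged over two screens, where the mean of all compounds = 100%. The screen used 5 µM final compound on confluent human foreskin fibroblasts infected with RH β-Gal–GFP Toxoplasma (MOI 1:5) within 2 h and grown 72 h at 21% O2. Parasite number was measured by a CPRG β-Gal assay against in-plate standard curves.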

Compound	parasite growth [%]
CC(Oc1ccc(O)cc1)(P(=O)(O)O)P(=O)(O)O	101 ± 21
CN(CCCN1c2ccccc2CCc2ccccc21)CC(=O)c1ccc(Cl)cc1 [Lofepramine]	185.3 ± 1.1
O=C(/C=C/c1ccccc1)NC(NC(=S)Nc1cccc2cccnc12)C(Cl)(Cl)Cl (centres undefined) [Salubrinal]	86.2 ± 17
O=C1c2ccccc2C(Cc2ccncc2)(Cc2ccncc2)c2ccccc21 [XE 991 dihydrochloride]	34.3 ± 6.2
NC[C@@H]1O[C@H](C23CC4CC(CC(C4)C2)C3)Cc2c1ccc(O)c2O	89.5 ± 18
Nc1ncnc2c1nc(Br)n2[C@@H]1O[C@@H]2COP(=O)(O)O[C@H]2[C@H]1O [8-Bromo-cAMP, sodium salt]	125 ± 25
COc1ccc([C@H]2CNC(=O)C2)cc1OC1CCCC1 [(S)-(+)-Rolipram]	116 ± 30
FC(F)(F)c1cccc(-c2noc(-c3cc(-c4ccccc4)c(C(F)(F)F)s3)n2)c1	109 ± 44
COc1ccccc1N1CCN(CCN2C(=O)c3ccccc3C(C)(C)C2=O)CC1 [ARC 239 dihydrochloride]	108 ± 47
CCCC1O[C@@H]2C[C@H]3[C@@H]4CCC5=CC(=O)C=C[C@]5(C)[C@H]4[C@@H](O)C[C@]3(C)[C@]2(C(=O)CO)O1 (some centres undefined) [Budesonide]	138 ± 12
C/C=C1\C(=O)C[C@H]2[C@@H]3CCC4=CC(=O)CC[C@]4(C)[C@H]3CC[C@]12C [Guggulsterone]	90.6 ± 26
FC(F)(F)c1cc(COC2CCCNC2c2ccccc2)cc(C(F)(F)F)c1 [L-733,060 hydrochloride]	29.6 ± 16
CC1(c2ccccc2)OC(C(=O)O)=CC1=O (centres undefined) [Acifran]	114 ± 2.4
N[C@@H](CSC(c1ccccc1)(c1ccccc1)c1ccccc1)C(=O)O [S-Trityl-L-cysteine]	118 ± 8.6
Cc1c(C(=O)NN2CCOCC2)nn(-c2ccc(Cl)cc2Cl)c1-c1ccc(I)cc1	88.1 ± 20
NC(=O)N/N=C/c1ccc(Oc2ccc(F)cc2)cc1	145 ± 19
O=c1[nH]nc(Sc2ncc([N+](=O)[O-])s2)n1-c1ccc2c(c1)OCCO2	130 ± 46
COc1ccc(CCN(C)CCCOc2ccc(S(=O)(=O)c3c(C(C)C)c4ccccc4n3C)cc2)cc1OC	< 0
CCCCc1nn(-c2ccccc2C(F)(F)F)c(=O)n1Cc1ccc(-c2ccccc2S(=O)(=O)NC(=O)c2sccc2C)cc1	137 ± 20
CCN(CC)c1ccc(/C=N/NC(=O)c2ccc(O)cc2)cc1	115 ± 28

Compound	parasite growth [%]
COc1cc(CNC(=O)CCCC/C=C/C(C)C)ccc1O [(E)-Capsaicin]	135 ± 14
Nc1nnc(Sc2ncc([N+](=O)[O-])s2)s1	116 ± 26
CC(C)NCC(O)COc1ccccc1-n1cccc1 (centres undefined) [Isamoltane hemifumarate]	97 ± 39
COc1cc(NC(=O)c2ccccn2)ccc1Cl	91.2 ± 30
COc1cc(C(=O)OCCCN2CCCN(CCCOC(=O)c3cc(OC)c(OC)c(OC)c3)CC2)cc(OC)c1OC [Dilazep dihydrochloride]	54.3 ± 11
O=C(/C=C/c1c(C(=O)O)[nH]c2cc(Cl)cc(Cl)c12)Nc1ccccc1 [Gavestinel]	114 ± 17
CN(C)CCCn1cc(C2=C(c3c[nH]c4ccccc34)C(=O)NC2=O)c2ccccc21	< 0
CC(C)N1Cc2cc(S(C)(=O)=O)ccc2N(CCN2CC=C(c3c[nH]c4cc(F)ccc34)CC2)S1(=O)=O	181 ± 36
COC(=O)/C=C/c1cc(O)ccc1O [Methyl 2,5-dihydroxycinnamate]	126 ± 30
CCOC(=O)[C@]12CC1/C(=N\O)c1ccccc1O2 (some centres undefined)	83 ± 23
CCOC(=O)N1CCC(=C2c3ccc(Cl)cc3CCc3cccnc32)CC1 [Loratidine]	112 ± 4.8
O=c1[nH]c2cc(Cl)ccc2c(O)c1-c1cccc(Oc2ccccc2)c1	103 ± 19
c1ccc(N2CCN(Cc3nc4ccccc4[nH]3)CC2)nc1 [ABT 724 trihydrochloride]	98.1 ± 12
CCc1cc2c(c(CC)n1)CCC(=O)N2Cc1ccc(-c2ccccc2-c2nn[nH]n2)cc1 [ZD 7155 hydrochloride]	91.1 ± 57
Nc1nc(NCCc2ccc(O)cc2)nc2nc(-c3ccco3)nn12	11.2 ± 10
OC(CCCN1CCN(c2ncc(F)cn2)CC1)c1ccc(F)cc1 (centres undefined)	64.6 ± 30
O=c1oc(-c2ccc(C(F)(F)F)cc2)nn1Cc1cc(Cl)ccc1O	146 ± 11
COc1ccccc1N1CCN(CCCNc2cc(=O)n(C)c(=O)n2C)CC1 [Urapidil hydrochloride]	105 ± 3.7
Clc1ccc2nsnc2c1NC1=NCCN1 [Tizanidine hydrochloride]	113 ± 2.4
